Compounds without any hit were thinned out: in the full panel of roughly 83,000, 20% have a hit.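 Percent growth is the endpoint: 0 to 100 indicates growth inhibition (40 means 60% inhibition), 0 means no net growth, and negative values indicate cell death.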 Values without a mark were called inactive. Activity calls are given as the source filed them. The calls were made as follows: active = growth percent below 10; inactive = the rest.
tested on: HOP-92 NSCLC; experiment: NCI-60 one-dose screen, 48 h (100 = growth as untreated, 0 = no growth, -100 = all killed); conditions: 10 µM unless noted

In order of rising growth:
1. CN1CCN(c2nc(-c3cnc4ccccc4n3)cc3ccccc23)CC1  17.3%
2. CCCCCc1ccc(S(=O)(=O)N(C(C)=O)c2cccc(-c3csc(N(CCN4CCN(C)CC4)C(C)=O)n3)c2)cc1  34%
3. O=C(CCCCCCN1CC(=O)N2[C@@H](c3cccc(Cl)c3)c3[nH]c4ccccc4c3C[C@H]2C1=O)NO  44.5%
4. CS(=O)c1nccc(-c2c(-c3ccc(F)c(OCc4ccccc4)c3)nc3sccn23)n1 (stereo not drawn)  51.8%
5. CC(=O)Oc1ccc(CCN2C(=O)CSC2=S)cc1  53.7%
6. O=C(NNc1nc2cc(F)c(F)cc2n2cccc12)c1ccncn1  62.7%
7. CCCCCCNC(=O)Oc1ccc(/C(=C(/C)c2ccc(OC)cc2)c2ccc(OCCN3CCCC3)cc2)cc1  62.8%
8. COc1cc(/C=N/n2cnc3oc(-c4ccccc4)cc3c2=N)cc(CN2CCOCC2)c1O  63.3%
9. O=C(NNc1nc2cc(F)cc(F)c2n2cccc12)c1ccncn1  67.4%
10. C[C@H]1[C@H](C)CC[C@]2(COC(=O)c3cccnc3)CC[C@]3(C)C(=CC[C@@H]4[C@@]5(C)CCCNC(C)(C)[C@@H]5CC[C@]43C)[C@H]12  67.5%
11. CCOC(=O)/C=c1\sc2n(c1=O)C1C(NN=2)N(CC)C(=O)N1CC (stereo not drawn)  75.3%
12. CC(C)=CCC[C@](C)(O)[C@H]1CC[C@]2(C)[C@@H]1CC[C@@H]1[C@@]3(C)CCC(NC(=O)c4ccccc4C(=O)O)C(C)(C)[C@@H]3CC[C@]12C (stereo partly drawn)  75.6%
13. CN1CCN(c2ccc3c(C(N)=O)c(NC(=O)c4ccc(C(C)(C)C)cc4)sc3c2)CC1  79%
14. O=C(/C=C/c1cn(-c2ccccc2)nc1-c1ccc(Cl)cc1)c1cc2ccccc2oc1=O  79.6%
15. COc1ccc(OC)c([C@H]2c3[nH]c4ccccc4c3C[C@H]3C(=O)N(CCCCCCC(=O)NO)CC(=O)N23)c1  82%
16. O=C(CN1C(=O)S/C(=C\c2ccccc2)C1=O)Nc1ccc(C(=O)/C=C/c2cc3ccccc3nc2Cl)cc1  87.9%
17. COc1cc(/C=C/C(=O)c2ccc(NC(=O)COc3cccc4cccnc34)cc2)cc(OC)c1OC  90.1%
18. O=c1c2ccccc2nc(COc2ccccc2)n1/N=C/C=C/c1ccccc1  102%
19. C=C(C)[C@@H]1CC[C@]2(C(=O)NCCCN(CCC#N)CCC#N)CC[C@]3(C)[C@H](CC[C@@H]4[C@@]5(C)CCC(=O)C(C)(C)[C@@H]5CC[C@]43C)[C@@H]12  102%
20. CN(C)c1ccc(/C=N/Nc2nc(N/N=C/c3ccc(N(C)C)cc3)nc(N3CCOCC3)n2)cc1  109%
21. N#Cc1c(-c2cccs2)cc(-c2cnccn2)nc1SCC(=O)NNC(=S)Nc1ccc(F)cc1  112%
22. CN1CCN(c2ccc(NC(=O)Nc3ccc4c(ccn4-c4cccc(C(N)=O)n4)c3)cc2C(F)(F)F)CC1  119%

`COc1cc2oc(-c3cccc(NC(=O)c4cc(NC(=O)[C@H](C)NC(=O)OC(C)(C)C)ccc4C)c3)cc(=O)c2c(OC)c1OC` was tested, and the growth was -0.546% (active).
`CN1CCN(Cc2ccc(NC(=O)c3cncc(C#Cc4cnc5ccc(NC6CCOCC6)nn45)c3)cc2C(F)(F)F)CC1` was tested, and the growth was -29.2% (active).
With `O=C(Nc1ccc(Cl)cc1)Nc1nc2ccc([N+](=O)[O-])cc2s1` the growth was -25.9% (active).
With `O=C(Nc1cccc(Cl)c1)Nc1nc2ccc([N+](=O)[O-])cc2s1` the growth was -11.9% (active).
With `Cc1cc(O)c(=O)cc2c1C[C@H]1CC(C)(C)/C=C/C[C@]3(C)Oc4cc(=O)c(O)cc(C)c4C[C@H]3C[C@H](O)[C@@]1(C)O2` the growth was -16.1% (active).

`CC(=O)NC(C)(C)C(=O)N1CCC[C@H]1C(=O)NC(C)(C)C(=O)N[C@@H](C)C(=O)NC(C)(C)C(=O)N[C@@H](C)C(=O)N[C@@H](CCC(N)=O)C(=O)NC(C)(C)C(=O)N[C@H](C(=O)NC(C)(C)C(=O)NCC(=O)N[C@@H](CC(C)C)C(=O)NC(C)(C)C(=O)N1CCC[C@H]1C(=O)N[C@H](C(=O)NC(C)(C)C(=O)NC(C)(C)C(=O)N[C@@H](CCC(N)=O)C(=O)N[C@@H](CCC(N)=O)C(=O)N[C@H](CO)Cc1ccccc1)C(C)C)C(C)C` was tested, and the growth was 60% [4.25 µM].

— PubChem BioAssay (NCI)
